Bioassay records (PubChem)
Only some compounds are listed: those with a hit (about 3.3% of all), similar ones and a draw of the others.
rCAG RNA binder – molecules binding r(CAG) RNA repeats; 370,000 tested, 1.3% active; inhibition, % at 3 µM; r(CAG) RNA repeat, TO-PRO-1 dye displacement fluorescence;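 active = inhibition above the plate cutoff, the mean of all test compounds on that plate plus 3 SD, cut at about 35% in these data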;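 also: 0% = DMSO alone and 100% = 100 µM mitoxantrone as full dye displacement; higher means more dye released from RNA so lower well fluorescence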
NOD2 RIPK2 PPI – inhibitors of human NOD2-RIPK2 interaction; O43353; CHO BLA complementation NOD2-RIPK2, CCF4 ratio; inhibition, % at 4.98 µM; 360,000 tested, 0.38% active; AID 624267; in the data active = inhibition above about 21%;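 also: 0% = vehicle only and 100% = reference blocker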
TLR9-MyD88 block – TLR9-MyD88 interaction inhibition; CHO BLA complementation TLR9-MyD88, CCF4 FRET ratio; AID 504734; inhibition, % at 4.98 µM; 340,000 tested, 0.21% active;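 active = inhibition above the mean over all tested compounds plus 3 SD, cut at about 21% in these data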;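 also: 0% = DMSO only wells and 100% = clavulanate BLA inhibitor control wells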
ABHD5-PLIN5 inh – ABHD5-PLIN5 protein interaction inhibition. Split G. princeps luciferase complementation, luminescence, 4 h. inhibition, % at 4 µM. 360,000 tested, 0.78% active. AID 602281;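 active = inhibition above the mean inhibition across every tested compound plus 3 SD, cut at about 22% in these data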;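 also: 0% = DMSO only wells and the 100% control is not disclosed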
TLR4-MyD88 BLA – TLR4-MyD88 interaction inhibition in cells. O00206+Q99836. HeLa CL3-4 TLR4/MyD88 BLA complementation, FRET ratio. inhibition, % at 8.4 µM. 200,000 tested, 0.18% active. AID 861; in the data active = inhibition above about 25%;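 also: 0% = vehicle and 100% = reference inhibitor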
PRMT1 inh – blocks human protein arginine methyltransferase 1. inhibition, % at 2.79 µM. 370,000 tested, 1.3% active. recombinant PRMT1, activity-based probe fluorescence polarization. AID 652257;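 active = inhibition above about 21% made by adding two undisclosed values, limit read from the data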
Target sequence (Q99873 whole entry, looked up): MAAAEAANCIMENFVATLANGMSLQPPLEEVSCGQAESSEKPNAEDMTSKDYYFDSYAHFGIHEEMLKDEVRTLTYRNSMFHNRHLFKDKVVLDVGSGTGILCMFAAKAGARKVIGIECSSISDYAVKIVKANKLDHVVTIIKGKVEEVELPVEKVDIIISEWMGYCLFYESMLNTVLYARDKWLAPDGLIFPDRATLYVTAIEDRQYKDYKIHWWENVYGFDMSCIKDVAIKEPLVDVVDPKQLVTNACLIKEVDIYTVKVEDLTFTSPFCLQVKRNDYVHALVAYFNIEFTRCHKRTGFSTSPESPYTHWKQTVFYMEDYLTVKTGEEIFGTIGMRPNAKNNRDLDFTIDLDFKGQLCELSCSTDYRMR
PRMT1 confirm – PRMT1 (human) inhibition, FP confirmation; recombinant His-PRMT1, activity-based probe fluorescence polarization; inhibition, % at 2.79 µM; 3,300 tested, 42% active; AID 687036; shares compounds with PRMT1 inh;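 active = mean inhibition across replicates above the hit cutoff derived for the earlier primary screen, cut at about 22% in these data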
* = called active by the depositor; . = not tested or not shown.

SMILES	rCAG RNA binder	NOD2 RIPK2 PPI	TLR9-MyD88 block	ABHD5-PLIN5 inh	TLR4-MyD88 BLA	PRMT1 inh	PRMT1 confirm
Cc1ccc(/C=N/N2CCN(Cc3ccc(Cl)cc3)CC2)o1	-5.3	-3.9	-2.6	20.6	-8.9	41.8*	-6.5
CN1C(=S)N(c2cccnc2)C(=O)/C1=C\c1ccc(N(C)C)cc1	-1.1	-4.7	-2.4	1.7	-11.8	-4.8	.
O=C1CC(N2CCCCCC2)C(=O)N1c1ccc(F)cc1 (stereo not given)	-2.4	-1.8	-4.9	5.4	-1.2	41.3*	29.1*
O=C1C=CC(=O)c2c(O)c(N3CCN(CCO)CC3)c(Cl)c(O)c21	26.2	-10.8	-5.0	-6.6	.	51.9*	84.9*
COc1ccc(C(=O)Nc2ccc(Cl)c(S(=O)(=O)Nc3ccccc3OC)c2)cc1	10.6	7.8	2.6	4.6	4.3	-1.4	.
Nc1ccc(O)cc1C(=O)OCC(=O)c1ccc(C2CCCCC2)cc1	51.1*	-5.0	-11.4	-7.3	-7.8	29.3*	-0.5
COc1ccc(N2CCN(C(=O)c3cc(N4C(=O)C5C6CCC(C6)C5C4=O)ccc3Cl)CC2)cc1 (stereo not given)	-4.4	5.1	-5.5	-0.9	7.8	36.2*	-1.5
CC(C)(C)c1cc(CCC(=O)NN)cc(C(C)(C)C)c1O	-3.1	-20.2	-4.5	3.0	-6.2	-0.9	.
O=C1CSC(=NC(=O)c2ccccc2)N1	4.3	-6.5	-3.2	-17.8	-3.8	77.6*	14.6
Cn1c(N)c(C(=O)COC(=O)Cc2cccc(C(F)(F)F)c2)c(=O)n(C)c1=O	1.1	-3.0	-1.1	0.9	.	0.5	.
Cc1ccccc1NC(=O)c1cccc(C(=O)Nc2ccccc2C)n1	-6.3	-7.7	-4.6	0.6	.	-3.8	.
O=C(CSC1=NNC(c2ccccn2)S1)Nc1ccccc1 (stereo not given)	7.3	1.8	-10.0	9.7	.	66.2*	45.5*
CCOC(=O)c1[nH]c(=S)n(-c2ccccc2)c1C(=O)OCC	1.9	-7.6	-6.6	-4.5	.	48.2*	7.1
C#CCOCCOCCOCCNc1nc(N2CCOCC2)nc(N2CCN(C(=O)[C@H](CCC(=O)O)n3cc(C(N)CC(C)C)nn3)CC2)n1 (stereo not given in full)	.	.	.	.	.	9.9	.
CCOC(=O)C1=C(CC)Nc2ccccc2N=C1NC(=O)c1cc(S(=O)(=O)N(C)C)ccc1Cl	2.8	1.1	2.3	5.5	5.5	-4.1	.
O=C(CSc1nnc(-c2cccnc2)n1Cc1ccco1)N1c2ccccc2Sc2ccccc21	6.0	2.8	-9.1	15.6	0.7	40.5*	16.3
Cc1c(C(=O)Nc2ccc(S(=O)(=O)Nc3ncccn3)cc2)oc2ccccc12	20.1	-3.5	1.2	-7.3	.	5.8	.
CCC(=O)Nc1ccc(SC#N)cc1C	-1.8	1.6	-1.1	-66.5	0.0	15.2	.
CCOC(=O)c1cc(-c2ccc(F)cc2)n(CC(=O)NCc2cccnc2)c1C	-3.5	7.2	9.4	0.9	-10.2	27.6*	7.4
CCc1c(C(C)S(=O)(=O)c2ccc(C)cc2)[nH]c(=O)n1-c1ccc(C)cc1 (stereo not given)	3.5	-0.8	3.0	2.7	-2.4	33.8*	14.4
CCOC(=O)Cn1ncn(-c2ccc(OC(F)(F)F)cc2)c1=O	-2.4	-4.7	2.4	-2.3	-12.5	3.1	.
O=C(C=Cc1ccccc1)c1cc(Br)ccc1O	0.9	4.3	0.4	16.8	.	-3.7	.
CCN(C(=O)C=Cc1ccco1)c1ccccc1	8.8	-5.9	5.2	8.8	.	31.3*	6.4
S=C(Nc1cccc(Cl)c1)OCCN1CCCC12CCC(c1ccccc1)CC2 (stereo not given)	.	.	.	.	.	43.5*	58.1*
CCOc1ccc(N2C(=O)CC(NCC3CCCO3)C2=O)cc1 (stereo not given)	4.0	-9.2	3.3	6.3	-0.1	79.6*	3.5
SMILES	rCAG RNA binder	NOD2 RIPK2 PPI	TLR9-MyD88 block	ABHD5-PLIN5 inh	TLR4-MyD88 BLA	PRMT1 inh	PRMT1 confirm
COc1ccc(NC(=O)CSC2CC(=O)N(c3ccc4c(c3)OCCO4)C2=O)cc1 (stereo not given)	0.7	4.2	6.7	-4.7	1.7	35.7*	23.1*
O=S(=O)(c1ccc(Br)cc1Cl)N1CCN(CCO)CC1	-2.5	-1.2	-3.9	-2.8	-6.0	-2.4	.
C(=N\N1CCOCC1)/c1cn(-c2ccccc2)nc1-c1ccccc1	-2.9	4.7	-1.4	-3.1	3.1	96.1*	-1.8
COc1ccc(N2C(=O)CC(SCC(=O)O)C2=O)cc1 (stereo not given)	0.8	-3.4	-1.8	3.0	-2.2	24.8*	11.3
Cc1cc2cc(CNC(=O)c3ccco3)ccc2n1C	14.9	1.8	0.0	12.8	.	35.8*	2.0
O=C(CSc1nnc(-c2ccccc2)n1-c1ccc(Cl)cc1)NNC(=S)Nc1ccccc1	22.8	-2.1	-5.8	-4.2	0.2	2.4	.
O=C1CC(Sc2ncccn2)C(=O)N1c1ccccc1C(F)(F)F (stereo not given)	2.7	-7.3	-7.2	-0.4	1.8	51.1*	5.5
CC(=O)c1ccc(-n2c(C)ccc2-c2ccccc2)cc1	-1.7	-2.8	3.3	13.1	-14.0	33.4*	2.2
O=C1NCCCC2c3c(cc(Br)c(O)c3Br)OC12N1CCOCC1 (stereo not given)	-0.2	1.4	3.2	5.9	0.4	27.1*	2.6
Cc1c(C(=O)N(C)Cc2cccc(F)c2)oc2c(Cl)cccc12	1.0	-2.3	-6.8	-0.4	.	-6.7	.
Cc1cc(NC(=O)c2ccc3nc(C)sc3c2)no1	-0.8	-5.0	4.2	9.6	-9.6	30.9*	-3.1
O=C(NCc1ccccc1)C(c1ccccc1F)n1c(=O)c(-c2ccccc2)nc2ccccc21 (stereo not given)	0.2	-10.4	.	-4.0	.	1.0	.
O=C(Nc1sc2c(c1C(=O)O)CCCC2)c1cccs1	18.9	-3.1	2.0	-0.5	5.8	-0.9	.
O=C(CNCc1ccco1)Nc1ccc(Oc2ccccc2)cc1	-4.7	8.1	9.2	1.3	-4.6	4.1	.
CCC(C)(C)NC(=O)C(c1cccc(OC)c1OC)N(C(=O)CCC(=O)Nc1cc(C)on1)c1ccc2c(c1)OCCO2 (stereo not given)	-1.4	-8.1	-2.2	4.3	.	-1.3	.
COc1ccc(NC(=O)/C=C/c2cc(Br)ccc2OC)cc1	6.5	-7.3	2.3	8.3	-8.8	-1.4	.
Cc1ccc(C2c3sc(=O)[nH]c3SC3C4CC(C5C(=O)N(C(C)C(=O)O)C(=O)C45)C23)cc1 (stereo not given)	13.9	-0.3	8.9	6.1	-21.0	59.1*	20.5
CCC(/C=C1\Sc2ccc(OC)cc2N1CCO)=C\c1sc2ccc(OC)cc2[n+]1CCO	9.2	-8.6	0.4	43.4*	-13.7	69.8*	7.0
COc1ccccc1C(=O)N/C(=C\c1cn(S(=O)(=O)N(C)C)c2ccccc12)C(=O)N1CCOCC1	0.3	-4.4	4.3	2.3	.	-0.1	.
COc1ccc(CCNC(=O)C(=O)NCC2OCCN2S(=O)(=O)c2ccc(OC)cc2)cc1 (stereo not given)	2.9	-4.9	-9.2	2.3	.	30.3*	0.2
